What was measured:
Test in all cases: log2 ratio of Biotin-Ahx-Ub-VS probe labelling (fragment/DMSO); higher = less target engagement (more negative = stronger competition), active = hit call of the paper (q ≤ 0.05, log2 ratio ≤ -1)
Conditions in all cases: compound concentration: 200 uM; treatment time: 3 h
USP19 = molecular target: T1, USP19 (UniProt O94966)
T1 sequence (whole entry): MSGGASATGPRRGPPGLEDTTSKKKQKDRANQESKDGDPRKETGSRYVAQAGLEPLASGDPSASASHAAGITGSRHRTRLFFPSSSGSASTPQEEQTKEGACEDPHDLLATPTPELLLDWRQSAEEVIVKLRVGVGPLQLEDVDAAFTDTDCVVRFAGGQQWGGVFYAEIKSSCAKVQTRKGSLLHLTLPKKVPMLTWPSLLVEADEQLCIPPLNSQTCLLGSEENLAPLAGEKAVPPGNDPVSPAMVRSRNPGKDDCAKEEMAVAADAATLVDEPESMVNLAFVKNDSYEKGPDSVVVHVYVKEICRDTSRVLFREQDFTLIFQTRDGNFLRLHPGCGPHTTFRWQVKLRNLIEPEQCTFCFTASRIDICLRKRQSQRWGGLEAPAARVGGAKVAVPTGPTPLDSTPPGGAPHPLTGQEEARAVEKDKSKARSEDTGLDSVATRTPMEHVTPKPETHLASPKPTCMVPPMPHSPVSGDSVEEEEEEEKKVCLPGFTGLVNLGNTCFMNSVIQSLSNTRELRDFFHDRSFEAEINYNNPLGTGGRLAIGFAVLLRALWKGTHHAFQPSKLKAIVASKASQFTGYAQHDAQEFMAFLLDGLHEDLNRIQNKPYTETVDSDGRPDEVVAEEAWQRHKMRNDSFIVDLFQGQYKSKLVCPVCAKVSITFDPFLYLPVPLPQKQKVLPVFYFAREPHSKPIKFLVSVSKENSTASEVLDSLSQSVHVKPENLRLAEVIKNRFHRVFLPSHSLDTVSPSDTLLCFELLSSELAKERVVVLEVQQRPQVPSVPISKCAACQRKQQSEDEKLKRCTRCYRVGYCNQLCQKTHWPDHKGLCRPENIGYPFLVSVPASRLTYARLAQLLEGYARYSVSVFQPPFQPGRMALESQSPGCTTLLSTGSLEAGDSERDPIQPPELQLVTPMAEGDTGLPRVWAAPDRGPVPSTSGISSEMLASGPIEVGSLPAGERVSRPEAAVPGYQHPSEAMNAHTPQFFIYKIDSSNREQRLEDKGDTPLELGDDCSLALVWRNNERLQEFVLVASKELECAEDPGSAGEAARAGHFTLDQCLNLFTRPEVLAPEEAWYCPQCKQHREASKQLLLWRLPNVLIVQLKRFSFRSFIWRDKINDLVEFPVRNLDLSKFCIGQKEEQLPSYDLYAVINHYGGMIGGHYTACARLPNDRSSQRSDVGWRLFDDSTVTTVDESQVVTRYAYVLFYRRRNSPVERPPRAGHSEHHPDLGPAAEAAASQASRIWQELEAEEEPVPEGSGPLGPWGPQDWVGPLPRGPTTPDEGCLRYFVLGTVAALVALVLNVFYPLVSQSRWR
How it was run: (§1)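 Labelled DUBs were enriched with NeutrAvidin, digested with LysC and trypsin, and run by diaPASEF LC-MS/MS. The labelling used Biotin-Ahx-Ub-VS at 0.5 µM final for 1 h on HEK293T lysate (495 µg per sample) previously treated in triplicate with fragment at 200 µM or vehicle for 3 h. Values are average log2 fragment/vehicle ratios by unpaired t-test on global-median-normalised Spectronaut quantities of proteins with ≥2 unique peptides.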

USP22 = molecular target: T2, USP22 (UniProt Q9UPT9)
T2 sequence (whole entry): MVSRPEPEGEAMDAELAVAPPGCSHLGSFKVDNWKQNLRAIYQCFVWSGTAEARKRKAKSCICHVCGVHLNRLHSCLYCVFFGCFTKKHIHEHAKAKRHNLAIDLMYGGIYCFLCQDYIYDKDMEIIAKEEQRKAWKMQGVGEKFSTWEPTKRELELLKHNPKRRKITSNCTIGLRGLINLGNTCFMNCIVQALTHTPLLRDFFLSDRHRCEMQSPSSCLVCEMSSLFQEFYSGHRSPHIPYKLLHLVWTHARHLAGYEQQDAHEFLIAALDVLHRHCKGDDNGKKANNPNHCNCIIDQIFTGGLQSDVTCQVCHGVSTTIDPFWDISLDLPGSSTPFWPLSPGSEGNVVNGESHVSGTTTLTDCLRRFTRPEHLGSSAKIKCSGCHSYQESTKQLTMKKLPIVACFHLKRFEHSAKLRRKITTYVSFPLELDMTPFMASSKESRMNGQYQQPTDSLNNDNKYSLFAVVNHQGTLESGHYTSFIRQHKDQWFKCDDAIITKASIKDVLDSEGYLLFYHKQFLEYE
How it was run: as §1

USP24 = USP24 (UniProt Q9UPU5)
Sequence of USP24 (Q9UPU5 whole entry): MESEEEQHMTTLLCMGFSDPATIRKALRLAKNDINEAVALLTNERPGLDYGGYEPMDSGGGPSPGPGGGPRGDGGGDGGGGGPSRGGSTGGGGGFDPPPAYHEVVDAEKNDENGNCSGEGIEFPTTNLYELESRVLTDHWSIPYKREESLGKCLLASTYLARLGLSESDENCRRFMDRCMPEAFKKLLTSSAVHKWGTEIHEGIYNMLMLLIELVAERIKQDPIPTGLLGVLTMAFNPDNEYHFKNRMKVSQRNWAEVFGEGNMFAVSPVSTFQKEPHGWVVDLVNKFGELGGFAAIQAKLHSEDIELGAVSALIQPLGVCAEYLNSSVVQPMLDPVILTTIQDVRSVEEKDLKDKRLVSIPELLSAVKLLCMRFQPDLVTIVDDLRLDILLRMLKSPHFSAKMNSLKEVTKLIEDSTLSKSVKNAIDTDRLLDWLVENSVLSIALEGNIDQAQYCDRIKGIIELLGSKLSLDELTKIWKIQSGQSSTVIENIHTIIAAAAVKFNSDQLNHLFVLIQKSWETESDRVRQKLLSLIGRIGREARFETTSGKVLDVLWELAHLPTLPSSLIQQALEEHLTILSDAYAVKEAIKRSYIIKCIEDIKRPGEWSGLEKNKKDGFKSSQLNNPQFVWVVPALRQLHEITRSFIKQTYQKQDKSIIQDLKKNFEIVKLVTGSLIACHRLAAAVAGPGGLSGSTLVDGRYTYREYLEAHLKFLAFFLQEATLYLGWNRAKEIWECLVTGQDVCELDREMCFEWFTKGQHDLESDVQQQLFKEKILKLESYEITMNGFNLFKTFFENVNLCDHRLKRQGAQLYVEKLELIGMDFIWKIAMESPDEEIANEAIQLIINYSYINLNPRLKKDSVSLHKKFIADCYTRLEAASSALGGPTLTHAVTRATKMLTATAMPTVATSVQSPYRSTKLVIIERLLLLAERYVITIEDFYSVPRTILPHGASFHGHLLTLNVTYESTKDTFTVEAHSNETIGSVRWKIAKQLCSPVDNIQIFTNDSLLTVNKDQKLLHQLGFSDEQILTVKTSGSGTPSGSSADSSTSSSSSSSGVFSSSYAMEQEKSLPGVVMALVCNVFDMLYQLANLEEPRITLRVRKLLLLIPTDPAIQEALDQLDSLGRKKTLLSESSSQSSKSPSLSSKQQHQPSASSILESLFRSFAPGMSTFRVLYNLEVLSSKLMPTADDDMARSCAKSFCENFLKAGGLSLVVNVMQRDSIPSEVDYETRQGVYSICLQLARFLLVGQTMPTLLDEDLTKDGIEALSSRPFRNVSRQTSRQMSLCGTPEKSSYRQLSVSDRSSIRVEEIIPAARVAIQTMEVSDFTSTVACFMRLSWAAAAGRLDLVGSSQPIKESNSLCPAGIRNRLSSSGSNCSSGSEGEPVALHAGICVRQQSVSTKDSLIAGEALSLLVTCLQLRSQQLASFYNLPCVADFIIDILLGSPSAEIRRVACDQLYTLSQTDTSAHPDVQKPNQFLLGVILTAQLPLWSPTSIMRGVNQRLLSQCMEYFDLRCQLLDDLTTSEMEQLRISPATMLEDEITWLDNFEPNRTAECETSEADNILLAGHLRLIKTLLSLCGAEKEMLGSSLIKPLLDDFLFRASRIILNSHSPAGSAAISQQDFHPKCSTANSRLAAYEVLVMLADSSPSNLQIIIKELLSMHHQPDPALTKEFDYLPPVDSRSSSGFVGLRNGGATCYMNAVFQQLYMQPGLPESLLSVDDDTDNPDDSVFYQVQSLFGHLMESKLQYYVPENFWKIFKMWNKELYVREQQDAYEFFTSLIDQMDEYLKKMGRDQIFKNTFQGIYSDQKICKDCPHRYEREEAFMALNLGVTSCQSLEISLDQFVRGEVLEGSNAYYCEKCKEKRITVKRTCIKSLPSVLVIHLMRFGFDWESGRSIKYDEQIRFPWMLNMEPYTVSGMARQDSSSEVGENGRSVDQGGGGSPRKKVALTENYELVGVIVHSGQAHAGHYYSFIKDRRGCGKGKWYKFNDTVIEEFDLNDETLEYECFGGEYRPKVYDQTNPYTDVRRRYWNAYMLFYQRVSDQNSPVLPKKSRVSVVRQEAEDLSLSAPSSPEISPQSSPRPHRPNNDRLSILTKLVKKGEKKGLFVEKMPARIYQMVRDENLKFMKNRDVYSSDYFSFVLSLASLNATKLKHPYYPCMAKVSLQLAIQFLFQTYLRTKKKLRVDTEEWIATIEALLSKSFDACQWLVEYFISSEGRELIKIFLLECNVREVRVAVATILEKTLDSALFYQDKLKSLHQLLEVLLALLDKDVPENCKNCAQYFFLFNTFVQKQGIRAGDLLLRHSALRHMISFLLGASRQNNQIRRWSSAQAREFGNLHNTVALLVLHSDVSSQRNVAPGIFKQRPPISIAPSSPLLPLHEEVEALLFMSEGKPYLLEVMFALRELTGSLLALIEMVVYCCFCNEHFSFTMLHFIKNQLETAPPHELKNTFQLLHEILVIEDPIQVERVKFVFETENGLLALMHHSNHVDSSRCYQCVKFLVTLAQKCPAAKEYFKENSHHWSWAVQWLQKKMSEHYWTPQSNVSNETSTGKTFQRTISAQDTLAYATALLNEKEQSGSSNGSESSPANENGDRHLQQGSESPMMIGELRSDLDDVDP
How it was run: as §1

USP25 = molecular target: T3, USP25 (UniProt Q9UHP3)
T3 sequence (whole entry): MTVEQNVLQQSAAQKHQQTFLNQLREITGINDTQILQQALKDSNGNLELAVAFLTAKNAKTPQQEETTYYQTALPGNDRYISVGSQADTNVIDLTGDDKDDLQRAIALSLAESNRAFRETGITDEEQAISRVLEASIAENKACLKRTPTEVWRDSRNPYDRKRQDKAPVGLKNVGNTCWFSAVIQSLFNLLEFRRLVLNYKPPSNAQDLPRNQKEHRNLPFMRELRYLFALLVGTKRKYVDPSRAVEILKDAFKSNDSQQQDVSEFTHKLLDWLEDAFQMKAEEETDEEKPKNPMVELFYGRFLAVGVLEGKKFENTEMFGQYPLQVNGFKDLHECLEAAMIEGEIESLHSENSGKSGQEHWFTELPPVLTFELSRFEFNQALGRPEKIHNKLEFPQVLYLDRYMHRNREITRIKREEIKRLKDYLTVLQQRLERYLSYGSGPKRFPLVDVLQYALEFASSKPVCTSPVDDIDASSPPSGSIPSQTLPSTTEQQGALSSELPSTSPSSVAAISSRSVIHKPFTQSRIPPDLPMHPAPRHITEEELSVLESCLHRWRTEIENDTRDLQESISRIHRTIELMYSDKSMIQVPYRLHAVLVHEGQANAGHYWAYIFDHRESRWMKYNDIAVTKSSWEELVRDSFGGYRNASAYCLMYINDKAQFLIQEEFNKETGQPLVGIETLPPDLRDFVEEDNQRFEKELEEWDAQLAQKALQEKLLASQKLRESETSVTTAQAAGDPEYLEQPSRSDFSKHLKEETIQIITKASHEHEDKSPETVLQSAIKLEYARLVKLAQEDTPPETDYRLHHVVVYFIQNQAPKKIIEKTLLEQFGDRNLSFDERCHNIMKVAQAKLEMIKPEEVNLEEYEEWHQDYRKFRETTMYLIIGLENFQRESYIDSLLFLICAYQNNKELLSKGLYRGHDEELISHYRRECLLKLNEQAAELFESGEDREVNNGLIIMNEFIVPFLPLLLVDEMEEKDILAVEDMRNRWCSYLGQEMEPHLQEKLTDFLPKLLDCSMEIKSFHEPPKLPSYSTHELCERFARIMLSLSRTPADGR
How it was run: as §1

USP28 = molecular target: T4, USP28 (UniProt Q96RU2)
T4 sequence (whole entry): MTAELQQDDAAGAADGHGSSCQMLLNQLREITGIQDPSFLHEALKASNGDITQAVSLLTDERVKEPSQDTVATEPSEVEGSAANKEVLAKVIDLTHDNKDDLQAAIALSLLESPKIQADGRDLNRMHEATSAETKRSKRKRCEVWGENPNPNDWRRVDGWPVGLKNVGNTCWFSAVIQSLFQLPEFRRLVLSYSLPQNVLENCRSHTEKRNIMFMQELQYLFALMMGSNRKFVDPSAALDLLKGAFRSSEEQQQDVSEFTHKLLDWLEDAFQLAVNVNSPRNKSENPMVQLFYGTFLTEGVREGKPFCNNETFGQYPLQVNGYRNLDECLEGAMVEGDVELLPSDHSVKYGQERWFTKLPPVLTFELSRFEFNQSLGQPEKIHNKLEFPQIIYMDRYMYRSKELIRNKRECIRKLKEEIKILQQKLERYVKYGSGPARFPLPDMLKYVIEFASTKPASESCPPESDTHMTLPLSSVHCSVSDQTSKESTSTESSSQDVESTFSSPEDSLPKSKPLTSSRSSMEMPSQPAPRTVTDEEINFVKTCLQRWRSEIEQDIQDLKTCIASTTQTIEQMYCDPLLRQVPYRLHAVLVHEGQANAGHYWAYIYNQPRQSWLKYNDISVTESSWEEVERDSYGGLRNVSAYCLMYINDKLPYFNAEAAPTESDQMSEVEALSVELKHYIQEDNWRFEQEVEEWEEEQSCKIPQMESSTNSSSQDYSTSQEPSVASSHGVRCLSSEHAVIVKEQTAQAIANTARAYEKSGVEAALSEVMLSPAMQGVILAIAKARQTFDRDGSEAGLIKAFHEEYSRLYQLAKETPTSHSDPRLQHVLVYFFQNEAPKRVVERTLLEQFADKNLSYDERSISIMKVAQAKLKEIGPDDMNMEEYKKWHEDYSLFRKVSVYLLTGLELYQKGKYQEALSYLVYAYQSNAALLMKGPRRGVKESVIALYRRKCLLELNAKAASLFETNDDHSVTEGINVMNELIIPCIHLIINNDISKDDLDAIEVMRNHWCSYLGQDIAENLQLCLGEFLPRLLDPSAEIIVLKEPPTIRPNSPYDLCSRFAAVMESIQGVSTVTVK
How it was run: as §1

Measured: log2 ratio of Biotin-Ahx-Ub-VS probe labelling

O=C(CCl)N(C1=CCCCC1)C1CC1
inactive: USP19 -0.0989 | USP22 -0.481 | USP24 -0.573 | USP25 -0.226 | USP28 -0.185
